# Source: PubChem BioAssay (NCATS)
# Results filed as inconclusive are left out. Where a call stands in place of a potency, no number is given. Activity calls are given as the source filed them. The call rests on the fitted dose curve; in most records, active means well fitted inhibition curve with a large enough effect; inconclusive means small, poorly fitted or top-dose-only effect; inactive means flat fitted curve, though single readings scatter.
# Target: Calcium and integrin-binding protein 1 (Homo sapiens) (UniProt Q99828)
# Sequence (Q99828 whole entry, looked up): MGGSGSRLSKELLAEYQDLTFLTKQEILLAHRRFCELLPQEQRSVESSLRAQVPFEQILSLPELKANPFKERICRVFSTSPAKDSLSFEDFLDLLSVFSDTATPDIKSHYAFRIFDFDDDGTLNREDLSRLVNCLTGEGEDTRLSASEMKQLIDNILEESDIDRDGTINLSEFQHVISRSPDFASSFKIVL
# Assay: Primary qHTS for Identification of Calcium Integrin Binding Protein 1 (CIB1) Competitor (AID 1508620);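 further: GST tagged CIB1 binding a fluorescein labelled alphaIIb integrin peptide tracer; top concentration of the series differs between compounds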
# In short: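 CIB1-GST (1 uM final) and compound incubated 15 min at room temperature before adding FITC-alphaIIb peptide tracer (100 nM final). Competition for binding read by fluorescence polarization (ex 480, em 540) after another 15 min at room temperature.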
row,Structure (SMILES),Potency
1,CC1=C(C(=O)Nc2ccccc2Cl)C(c2ccccc2Br)N=C(Nc2nc3ccccc3o2)N1 (stereo not given),inactive
2,CCOc1ccc(NC(=O)Nc2ccc(-c3nc4ccccc4[nH]3)cc2)cc1,inactive
3,Cc1cc(C)nc(/N=C(\NC#N)N2CCN(c3cccc(C(F)(F)F)c3)CC2)c1,inactive
4,Cc1cc(NCc2ccc(-c3cccnc3)cc2)nc(-c2ccccc2C(C)C)n1,inactive
5,FC(F)(F)c1cccc(-c2nc(NCc3ccc(-c4cccnc4)cc3)c3ccccc3n2)c1,inactive
6,Cc1ccc(-c2ccc(=O)n(CC(=O)NCCc3cnc[nH]3)n2)cc1,inactive
7,c1nc(NCC2CCCC2)c2cc(-c3ccc4c(c3)OCO4)ccc2n1,inactive
8,Cc1cnc(-c2ccccc2C(C)C)nc1NCC1CN(c2cccnc2)C1,inactive
9,N#Cc1cc(NC(=O)Nc2nnc(-c3ccncc3)s2)ccc1-c1ccc[nH]1,inactive
10,Cc1cc(C)nc(NC(=S)N2CCN(c3cccc([N+](=O)[O-])c3)CC2)c1,inactive
11,S=P(c1ccccc1)(c1ccccc1)c1c[n+](C/C=C/c2ccccc2)c2ccccn12,inactive
12,Cc1ccc(NS(=O)(=O)c2cc3c(cc2N2CCC2)NC(=O)CC3)cc1C,inactive
13,Cn1nnnc1Sc1ncnc2scc(-c3ccc4c(c3)OCO4)c12,inactive
14,O=C(Nc1ccc(F)c(C(F)(F)F)c1)Nc1ccc(-c2ccncc2)s1,inactive
15,CCC(=O)NC(c1ccco1)c1cc(Cl)c2cccnc2c1O (stereo not given),inactive
16,Cn1nnnc1Sc1ncnc2scc(-c3ccccc3Cl)c12,inactive
17,COc1ccc(OC)c(-c2nnc3n2N=C(c2ccc(OC)c(OCC4CC4)c2)CS3)c1,inactive
18,Cc1cc2c(s1)c1c(n2C)C(=O)N(Cc2ccccc2F)C1,inactive
19,Fc1cccc(CNc2ncnc3ccc(-c4cccc(Cl)c4)cc23)c1,inactive
20,C#CCOc1cc(C2=Nn3c(nnc3-c3cccc(OCC(C)=O)c3)SC2)ccc1OC,inactive

row,Structure (SMILES),Potency
1,CC(=O)N(C(C)=O)n1c(C)nc2sc3c(c2c1=O)CCNC3,inactive
2,Fc1c(-c2ccc3ncnc(NCc4cccs4)c3c2)ccc2c1OCO2,inactive
3,COc1cccc(-c2no[n+]([O-])c2C#N)c1,inactive
4,CC(C)(C)OC(=O)N1CCN(c2ccc(NCc3occc3-c3ccc(C#N)cc3)cc2)CC1,inactive
5,COc1ccc(-c2cncc(NC(=O)c3cccs3)c2)cc1OC,inactive
6,N#Cc1cccc(-c2noc(-c3ccccc3F)n2)c1,inactive
7,Fc1cc(Nc2nc(-c3ccncc3)nc3ccccc23)ccc1N1CCCCC1,inactive
8,COc1ccc(Cn2ncc3c4sc(C)cc4n(C)c3c2=O)cc1F,inactive
9,CN(C)c1ccc(C(=O)OCC#CCSc2nnc(-c3cccc4ccccc34)o2)cc1,inactive
10,NC(=O)C1CCN(c2ncc(-c3ccc(Br)cc3)s2)CC1,inactive
11,NC(=O)C1CCN(c2nc(-c3ccc(N4CCCCC4)nc3)cs2)CC1,inactive
12,COC(=O)C1CCN(C(=O)c2ccc3c(c2)ncn3-c2cccc(C)c2)CC1,inactive
13,Cc1cccc(-n2cnc3cc(C(=O)N4CCC(C#N)CC4)ccc32)c1,inactive
14,O=S(=O)(c1ccc(O)c2ncccc12)N1CCCCC1,inactive
15,NNc1ccc(NC(=O)c2cccs2)cn1,inactive
16,O=Cc1nc(Nc2cc(F)cc(F)c2)nc(NC2CCCC2)n1,inactive
17,Cn1nnnc1Sc1ncnc2scc(-c3ccc(C(F)(F)F)cc3)c12,inactive
18,Cc1ccc2nsnc2c1S(=O)(=O)Nc1cccc2cccnc12,inactive
19,Cc1cc(C)nc(NC(=S)N2CCN(c3ccc(N4CCCC4)nn3)CC2)c1,inactive
20,COc1ccccc1NC(=O)c1ccc2ccccc2c1,inactive

row,Structure (SMILES),Potency
1,COc1cccc(C2=Nn3c(nnc3-c3cccc(OC)c3)SC2)c1,inactive
2,CC(=O)N1CCCc2cc(S(=O)(=O)Nc3ccc(C)c(C)c3)ccc21,inactive
3,Fc1cccc(CNc2ncnc3ccc(-c4cccnc4)cc23)c1,inactive
4,CN(C)[S+](=O)([O-])c1ccc(-c2ccc(=O)n(CC(=O)NCCc3ccccc3)n2)cc1,inactive
5,O=C(Cc1ccc(Cl)c(Cl)c1)Nc1ccc(S(=O)(=O)NCc2ccco2)cc1,inactive
6,Cc1cc(C)n2ncc(C(=O)N3CCCC3)c2n1,inactive
7,O=C1CCc2cc(S(=O)(=O)Nc3ccc4ccccc4c3)ccc2N1,inactive
8,C(=C\c1cccs1)/c1cccnc1,inactive
9,C=CCc1cc(F)c(S(=O)(=O)N2CCN(S(=O)(=O)c3ccc4c(c3)OCCO4)CC2)cc1F,inactive
10,CN(C)CCCNC(=O)c1ccc(-c2cnc3c(O)ccc(C(=O)O)c3c2)cc1,inactive
11,Cc1ccc(C)n1-c1cccc(-c2nn[nH]n2)c1,inactive
12,O=C(Nc1ccc2c(c1)OCO2)Nc1nnc(-c2ccncc2)s1,inactive
13,O=S1(=O)Nc2c(ccc3cccnc23)-c2ccccc21,inactive
14,COc1cnccc1-c1nc(Nc2ccc(F)c(F)c2)c2ccccc2n1,inactive
15,Cc1cc(C)nc(NC(=S)N2CC3CN(c4ncc(C(F)(F)F)cc4Cl)CC3C2)c1 (stereo not given),inactive
16,N#Cc1ccc(-c2ccc(C3Nc4ccccc4C(=O)N3O)o2)cc1 (stereo not given),inactive
17,O=C1Cc2cc(S(=O)(=O)N3CCN(c4ccc(CO)cc4)CC3)ccc2N1,inactive
18,N#Cc1c(-c2cc(C(F)(F)F)cc(C(F)(F)F)c2)no[n+]1[O-],inactive
19,O=C1CCCC2=C1C(c1[nH]ncc1Cl)NC(=NCc1cccs1)N2 (stereo not given),inactive
20,Cc1ccc(NC(=O)CN2C(=O)N/C(=C\c3ccco3)C2=O)cc1,inactive
